A selection: hits, their analogues and other compounds. The true share with any hit is near 3.6%.
SKOV3 invasion: Primary qHTS assay for Inhibitors of ovarian cancer metastasis using an organotypic tumor microenvironment (TME) model; SKOV3ip1-GFP adhesion/invasion on 3D omental model, fluorescence; Potency, µM (series often up to 45.8 µM), for the others: at the top dose activity change, negative = inhibition, hits mostly inhibitors; 46,000 compounds, 0.1% hits; AID 1963576, 2024;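 note: potency is the fitted concentration of half-maximal effect; plate controls were DMSO wells for no effect and tomatine positive control wells for full effect; nearly all actives have a fitted effect of over 65% in size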
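qHTS, 4-pt dose (0.36-46 umol/L); SKOV3ip1-GFP, 1,200 cells/well, no FBS; primary omental fibroblast/mesothelial co-culture 48 h pre-grown; 2 h RT + 16 h 37 C; PBS wash, 4% PFA; GFP count 488/509 nm.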
NTMT1 inhibitor: Primary qHTS for Inhibitors of N-terminal methyltransferase 1 (NTMT1): MTaseGlo Assay | NTMT1 MTase-Glo SAH luminescence, purified enzyme | Potency, µM (titrated, usually from 114 µM), for the others: top-dose activity change, negative = inhibition, actives largely listed as inhibitors | 59,000 compounds, 2.5% hits;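 note: potency is the fitted concentration of half-maximal effect; plate controls were DMSO vehicle for no effect and no enzyme for full effect; nearly all actives have a fitted effect of over 65% in size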
Target sequence (Q9BV86 whole entry, looked up): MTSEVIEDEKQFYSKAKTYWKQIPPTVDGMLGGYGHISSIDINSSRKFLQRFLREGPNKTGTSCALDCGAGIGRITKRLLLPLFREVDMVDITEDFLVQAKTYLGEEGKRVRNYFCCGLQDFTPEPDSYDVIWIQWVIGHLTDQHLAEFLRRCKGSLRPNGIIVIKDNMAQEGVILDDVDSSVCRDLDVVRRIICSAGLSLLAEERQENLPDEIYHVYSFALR
DYRK1A inh: Assay for Inhibitors of Dual-Specificity Tyrosine-(Y)-Phosphorylation Regulated Kinase 1A (Kinase-Glo assay) | Potency, µM (top dose mostly 76.9 µM), for inactives: at the highest dose activity change, negative = inhibition, most hits filed as inhibitors | recombinant DYRK1A, Kinase-Glo ATP depletion luminescence | 100 compounds, 80% hits | shares compounds with NTMT1 inhibitor
CLK4 inh: Confirmation Assay for Inhibitors of CDC-like Kinase 4 (Kinase-Glo Assay): SAR round 2; shares compounds with NTMT1 inhibitor; recombinant Clk4, Kinase-Glo ATP luminescence, 4.5 h; Potency, µM (top dose mostly 76.9 µM), for the others: top-dose activity, negative = inhibition, most hits filed as inhibitors; 90 compounds, 90% hits
Sfp PPTase inh: qHTS Assay for Inhibitos of Bacillus subtilis Sfp phosphopantetheinyl transferase (PPTase): Chemistry Optimization Followup; Potency, µM (top dose mostly 114 µM), inactives show top-dose activity change, negative = inhibition, usual class: inhibitors; AID 540350, 2011; purified Sfp PPTase enzyme activity, qHTS; shares compounds with NTMT1 inhibitor; 230 compounds, 78% hits
Sfp gel: qHTS Assay for Inhibitors of Bacillus subtilis Sfp phosphopantetheinyl transferase (PPTase): Gel Based Assay; shares compounds with NTMT1 inhibitor; purified Sfp PPTase, gel-based product detection; Potency, µM (top dose mostly 250 µM), without a hit: at the highest dose activity change, negative = inhibition, most hits filed as inhibitors; 45 compounds, 90% hits
Sfp SAR2: qHTS Assay for Inhibitors of Bacillus subtilis Sfp phosphopantetheinyl transferase (PPTase): SAR Round 2; AID 602370, 2012; Potency, µM (doses to about 57.1 µM), for inactives: at the highest dose activity change, negative = inhibition, hits mostly inhibitors; 230 compounds, 87% hits; purified Sfp enzyme, PPTase activity, qHTS; shares compounds with NTMT1 inhibitor
hGST A1-1 inh: qHTS Assay for Inhibitors of Bacillus subtilis Sfp phosphopantetheinyl transferase (PPTase): SAR in hGST A1-1; shares compounds with NTMT1 inhibitor; hGST A1-1 enzyme activity counter-screen, qHTS; Potency, µM (top dose mostly 114 µM), for inactives: top-dose activity change, negative = inhibition, most hits filed as inhibitors; 55 tested, under 10 active; AID 602391, 2012
HSD17B4 counter: Extended Characterization of HPGD Inhibitors: Counterscreen Against HSD17b4; shares compounds with NTMT1 inhibitor; purified HSD17B4, estradiol/NAD+, NADH fluorescence; Potency, µM (highest dose often 57.1 µM), without a hit: at the top dose activity change, negative = inhibition, most hits filed as inhibitors; 230 compounds, 10% hits; AID 743187, 2013
ALDH1A1 inh: Extended Characterization of HPGD Inhibitors: Counterscreen Against ALDH1A1; shares compounds with NTMT1 inhibitor; recombinant ALDH1A1, NADH fluorescence, propionaldehyde/NAD+; 230 compounds, 93% hits; Potency, µM (series often up to 57.1 µM), inactives show top-dose activity change, negative = inhibition, actives largely listed as inhibitors
NNMT counter: Counterscreen qHTS for Inhibitors of N-terminal methyltransferase 1 (NTMT1): NNMT MTaseGlo assay | shares compounds with NTMT1 inhibitor | NNMT MTase-Glo luminescence, SAH detection | Potency, µM (titrated, usually from 57.1 µM), without a hit: at the top dose activity, negative = inhibition, actives largely listed as inhibitors | 120 compounds, 10% hits | AID 1645878, 2021
Target sequence (P40261 whole entry, looked up): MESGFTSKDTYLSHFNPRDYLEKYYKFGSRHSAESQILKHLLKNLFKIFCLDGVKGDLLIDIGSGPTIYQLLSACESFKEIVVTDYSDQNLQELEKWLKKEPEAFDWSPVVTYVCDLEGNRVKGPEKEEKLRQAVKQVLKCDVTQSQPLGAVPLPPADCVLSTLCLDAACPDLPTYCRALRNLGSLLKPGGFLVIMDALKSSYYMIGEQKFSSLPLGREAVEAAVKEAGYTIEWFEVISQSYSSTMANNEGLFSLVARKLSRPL
* = called active by the depositor; [ ] = remark or other dose. Calls come from the whole dose curve; as a rule, active = well fitted curve in the direction sought with a large enough effect; inconclusive = small, poorly fitted or top-dose-only effect, or another doubt; inactive = no such curve, though single readings can be large; an effect the other way counts as inactive or inconclusive.

How did Cc1c(-c2ccc3c(c2)OCO3)oc2ccc(C(O)C(C)O)cc12 (stereo not given) do in these assays?
NTMT1 inhibitor: 2%[29.8 µM]

Results for CC(C)(C)Cn1c(N)nc2ccc(-c3[nH]c(C(C)(C)C)nc3-c3ccc(F)cc3)nc21 ?
SKOV3 invasion: 3%; NTMT1 inhibitor: 13µM*; NNMT counter: 14µM*

Results for COc1cc(O)c(C(CC(=O)N2CCCC(C(=O)N3CCCCC3)C2)c2ccc3c(c2)OCO3)c(OC)c1 (stereo not given) ?
NTMT1 inhibitor: 7%[228 µM]

What do the screens show for `Cc1nc(CSc2ncnc3ccc(-c4ccc5c(c4)OCO5)cc23)cs1`?
NTMT1 inhibitor: inconclusive; DYRK1A inh: 2.6µM*

What do the screens show for `Cc1nc(CN(C)c2ncnc3ccc(-c4ccc5c(c4)OCO5)cc23)cs1`?
NTMT1 inhibitor: 7.9µM*; DYRK1A inh: 0.041µM*

How did CCOC(=O)c1ccc(-c2ccc3ncnc(NCc4ncc[nH]4)c3c2)o1 do in these assays?
NTMT1 inhibitor: -1%; DYRK1A inh: 2.3µM*

How did O=C(CCc1ccc(O)cc1)c1c(O)cc(O)cc1O[C@@H]1O[C@H](CO)[C@H](O)[C@H](O)[C@H]1O do in these assays?
SKOV3 invasion: -15%; NTMT1 inhibitor: 14%[57.5 µM]

How did CN(CC1CCCCO1)c1ncnc2ccc(-c3ccc4c(c3)OCO4)cc12 (stereo not given) do in these assays?
CLK4 inh: 0.073µM*

What do the screens show for `CN(CC(=O)O)c1ncnc2ccc(-c3ccc4c(c3)OCO4)cc12`?
NTMT1 inhibitor: -13%[57.5 µM]; CLK4 inh: 2.3µM*

How did COc1cccc(C(=O)NCCNc2nc3cc(C)cc(C)c3cc2C#N)c1 do in these assays?
NTMT1 inhibitor: -6%[57.5 µM]; NNMT counter: inconclusive

Results for O=C(NCCN1CCCC1)c1cc(-c2ccc(CN3CCOCC3)cc2)nc2ccc(F)cc12 ?
NTMT1 inhibitor: -16%[29.8 µM]; NNMT counter: -14%[28.6 µM]

Results for CC1(CO)CC[C@]2(C(=O)O[C@@H]3O[C@H](CO)[C@@H](O)[C@H](O)[C@H]3O)CC[C@]3(C)C(=CCC4[C@@]5(C)C[C@H](O)[C@H](O[C@@H]6OC[C@@H](O)[C@H](O)[C@H]6O)[C@@](C)(CO)C5CC[C@]43C)C2C1 (stereo not given in full) ?
NTMT1 inhibitor: 5%[12.6 µM]

What do the screens show for `CC(=O)Nc1sc2c(c1-c1cccc3[nH]ncc13)CCNC2`?
NTMT1 inhibitor: 8%[57.5 µM]

What do the screens show for `Cc1cccc(-c2[nH]c(C(C)(C)C)nc2-c2ccc3c(c2)OCO3)n1`?
SKOV3 invasion: 10%; NTMT1 inhibitor: 24%

How did C#Cc1cnc2[nH]c(=O)n(C(CC)CC)c2n1 do in these assays?
NTMT1 inhibitor: 1%[57.5 µM]

What do the screens show for `Cc1nc(CN(C)c2ncnc3ccc(-c4ccc5[nH]ncc5c4)cc23)cs1`?
Sfp PPTase inh: 35%[57.1 µM]; Sfp gel: -7%; Sfp SAR2: 21%; hGST A1-1 inh: inconclusive; HSD17B4 counter: 22µM*; ALDH1A1 inh: 15µM*

Screening data deposited in PubChem BioAssay by National Center for Advancing Translational Sciences (NCATS).
